Experimental data reported in PubChem BioAssay.
Unmarked numbers belong to inactive results.

Assay: resazurin metabolic signal in A549 cells – cell-based, resazurin fluorescence, 24 h, PK04 Diversity Set, profiling panel (AID 1171); further: test concentration not given here
Conditions: A549 viability, higher = more signal, called active from +8 up or from −8 down

Row | SMILES | z-score
1 | C=CCNC(=O)[C@@H]1[C@H]2C(=O)O[C@H](c3ccccc3)[C@H](c3ccccc3)N2[C@H](c2ccc(OCCO)cc2)[C@@]12C(=O)Nc1ccc(C#CCCO)cc12 | 0.344
2 | [N-]=[N+]=NCc1ccccc1C[C@]1(C(=O)N2CCOCC2)N=C(c2ccc(OCCCO)cc2)O[C@H]1c1ccccc1N=[N+]=[N-] | -0.678
3 | C=CCNC(=O)[C@H]1[C@@H]2C(=O)O[C@@H](c3ccccc3)[C@@H](c3ccccc3)N2[C@@H](c2ccc(OCCO)cc2)[C@]12C(=O)Nc1ccc(C#CC3=CCCCC3)cc12 | -0.829
4 | COC(=O)[C@@]1(Cc2ccc(OC)cc2)[C@H]2c3cc(C(=O)N4CCCC4)n(Cc4ccccc4)c3C[C@H]2CN1C(=O)c1ccccc1 | -2.5
5 | CCCC[C@@H]1C[C@H]1[C@@H](NC(=O)c1ccco1)c1ccc(C(=O)OC)cc1 | -0.136
6 | C=CCOC(=O)[C@H]1[C@@H]2C(=O)O[C@@H](c3ccccc3)[C@@H](c3ccccc3)N2[C@@H](c2ccc(OCCOC(=O)[C@H]3C[C@H]4C(=O)N[C@@H](CC(C)C)C(=O)N4[C@H]3c3ccc(O)cc3)cc2)[C@]12C(=O)Nc1ccc(I)cc12 | 0.0559
7 | COC(=O)c1c(CC[C@@H](CO)NC(=O)N[C@@H](C)Cn2cc(C3(O)CCCCC3)nn2)oc(C(C)=O)c1C(=O)OC | -1.04
8 | CC(C)N1C(=O)[C@@]2(Cc3ccccc31)c1ccccc1C(=O)N(C1CCCCC1)[C@H]2c1ccc(CO)cc1 | 2.32
9 | CN(C)CCCNC(=O)[C@@]1(c2ccc([N+](=O)[O-])cc2)CC(=O)N(C2CCCCC2)[C@@H]1c1ccc(CO)cc1I | -6.55
10 | CCOC(=O)C[C@H]1[C@H](OC(=O)c2ccc(C(=O)c3ccccc3)cc2)[C@@H](NC(=O)c2ccc(-c3ccccc3)cc2)c2cc(OCCCO)ccc2N1C(=O)c1ccccc1 | -0.31
11 | C=CCNC(=O)[C@@H]1[C@H]2C(=O)O[C@H](c3ccccc3)[C@H](c3ccccc3)N2[C@H](c2ccc(OCCO)cc2)[C@@]12C(=O)Nc1ccc(C#Cc3ccc(OC)cc3)cc12 | -1.03
12 | O=C1O[C@H](c2ccccc2)[C@H](c2ccccc2)N2[C@H]1[C@@H](C(=O)N1CCN(c3ncccn3)CC1)[C@]1(C(=O)Nc3ccc(C#CC4=CCCCC4)cc31)[C@H]2c1ccc(O)cc1 | -0.526
13 | O=C1OCCC/C=C\[C@H]2OC34C=CCN(c5ccc6ccccc6c5)C(=O)[C@H]3N(CCCCCCO)C(=O)[C@@H]4C12 (some centres not stated) | -0.0595
14 | C#CCN(CC=C(C)C)[C@H](CO)c1ccccc1 | -0.665
15 | C=C(CCCC)C(=O)CC[C@H](OC(C)=O)c1cccc(OCCO)c1 | -0.252
16 | COCCOC(=O)N1C(=O)[C@@]2(c3cc(C#Cc4ccc(OC)cc4)ccc31)[C@H](C(N)=O)[C@H]1C(=O)O[C@H](c3ccccc3)[C@H](c3ccccc3)N1[C@@H]2c1ccccc1OCCO | -1.85
17 | COc1ccc(C(=O)Nc2cccc(CN3C(=O)[C@]4(O[C@H](CCO)[C@@H]([Si](C)(C)c5ccc(OC)cc5)[C@@H]4C)c4ccccc43)c2)cc1 | -6.33
18 | Cc1ccc(S[C@]2(C(=O)NCC(F)(F)F)CC(=O)N(C(C)C)[C@@H]2c2ccc(CO)cc2I)cc1 | 0.683
19 | COC(=O)[C@@]1(Cc2ccc(OC)cc2)[C@H]2c3cc(C(=O)N(C)C)n(CCN4CNCC4=O)c3C[C@H]2CN1C(=O)c1ccccc1 | 0.367
20 | COCCOC(=O)N1C(=O)[C@@]2(c3cc(C#CCNC(N)=O)ccc31)[C@H](C(=O)NC[C@H](O)c1ccccc1)[C@H]1C(=O)O[C@H](c3ccccc3)[C@H](c3ccccc3)N1[C@@H]2c1ccccc1OCCO | -0.0062
21 | CC(C)(C)OC(=O)CC[C@]1(C(=O)O)N=C(c2ccc(OCCCO)cc2)O[C@H]1c1ccccc1N=[N+]=[N-] | 0.0553
22 | O=C1C2C=CC(C(O)C(c3ccccc3)c3ccccc3)N(n3cnnc3)C2C(=O)N1Cc1ccccc1 (configuration not stated) | -0.387
